Compound activity as filed in PubChem BioAssay.
Only some compounds are listed: those with a hit (about 2.9% of all), similar ones and a draw of the others.
IP6K1 inhibitor = blocks human inositol hexakisphosphate kinase 1; Q92551; 140,000 tested, 0.81% active; AID 1645851; activity change, % (series mostly up to about 58 µM); IP6K1 kinase, ADP-Glo luminescence, 2 h; stronger effect = lower value; in the data active means activity change below about -25%; further: on the % scale 0 is the no-effect control and ±100 the full control effect
Target sequence (Q92551 whole entry, looked up): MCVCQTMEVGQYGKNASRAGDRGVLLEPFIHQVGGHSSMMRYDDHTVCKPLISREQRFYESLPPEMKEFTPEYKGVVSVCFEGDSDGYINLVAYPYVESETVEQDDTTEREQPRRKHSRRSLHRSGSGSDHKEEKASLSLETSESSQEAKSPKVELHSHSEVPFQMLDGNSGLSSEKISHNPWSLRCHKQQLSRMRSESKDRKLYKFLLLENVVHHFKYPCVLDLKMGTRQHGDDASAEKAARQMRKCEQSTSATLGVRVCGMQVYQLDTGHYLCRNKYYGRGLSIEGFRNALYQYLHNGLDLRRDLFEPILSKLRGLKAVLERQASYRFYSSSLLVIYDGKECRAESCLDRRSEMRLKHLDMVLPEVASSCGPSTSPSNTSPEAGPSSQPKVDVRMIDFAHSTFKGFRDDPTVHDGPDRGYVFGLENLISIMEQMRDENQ
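ADP-Glo luminescence measures ADP made by human IP6K1 during a 2 h RT reaction with ATP/IP6 (mix at 1.3 mM/130 uM); top library doses 57.5 and 19.1 uM final.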
HEK293 viab = reduces viability of HEK-293 SNCA reporter cells; HEK-293-SNCA-luc viability, GF-AFC fluorescence, 24 h; Potency, µM (top dose mostly 57.1 µM), without a hit: at the top dose activity change, negative = cytotoxicity, usual class: cytotoxic; 150,000 tested, 0.12% active;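 further: potency means the concentration at half of the fitted maximal effect; 0% = DMSO-treated cells and -100% = medium-only wells without cells; nearly all actives have a fitted effect of over 30% in size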
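Cytotoxicity counterscreen: after 24 h compound treatment of genome-edited SNCA-luciferase HEK-293 cells, live-cell protease substrate GF-AFC read by fluorescence after 30 min; activity scaled between DMSO (0%) and medium-only (-100%), curves Hill-fitted.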
SNCA expr inhib = SNCA gene expression inhibition. HEK-293 SNCA-luciferase knock-in, luminescence, 24 h. Potency, µM (doses to about 57.2 µM), inactives show top-dose activity change, negative = inhibition, actives largely listed as inhibitors. 140,000 tested, 0.17% active. AID 1671194;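 further: potency means the concentration at half of the fitted maximal effect; plate controls were DMSO cells for no effect and cell-free wells for full effect; nearly all actives have a fitted effect of over 45% in size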
KDM5B inhibitor = blocks human KDM5B histone demethylase activity; KDM5B demethylase, FDH-coupled NADH fluorescence (FDH is formaldehyde dehydrogenase); Potency, µM (highest dose often 57.7 µM), hits mostly inhibitors; 220,000 tested, 2.6% active; AID 1347165; further: potency means the concentration at half of the fitted maximal effect; 0% is about no effect; nearly all actives have a fitted effect of over 70% in size
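Coupled FDH/NAD⁺ fluorescence readout. KDM5BΔAP 200 nM final; compound titration, 10 min RT preincubation; substrate mix 12.5 µM H3K4me3, 25 µM 2-OG, 50 µM Fe(II), 100 µM ascorbate, 0.25 mM NAD⁺, 0.25 U/mL FDH; ΔRFU over 30 min.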
Numbers without * were called inactive; [ ] = another dose, or the depositor's remark. Unless noted, the call rests on the fitted dose curve; in most records, active means well fitted curve in the direction sought with a large enough effect; inconclusive means small, poorly fitted or top-dose-only effect, or another doubt; inactive means no such curve, though single readings can be large; an effect the other way counts as inactive or inconclusive.

Results for O=C(CSC1CCCC1)NCc1cccs1 ?
KDM5B inhibitor: inactive

How did CN1CCOc2c(C(=O)NCCC(N)=O)cc(-c3ccccc3OC(F)(F)F)cc21 do in these assays?
IP6K1 inhibitor: -14; HEK293 viab: -11%[87.6 µM]; SNCA expr inhib: -9%[87.6 µM]; KDM5B inhibitor: 40µM*

What do the screens show for `O=C(c1ccc(Cl)nc1)N1CCCN(c2ccc3nnc(-c4ccccc4)n3n2)CC1`?
IP6K1 inhibitor: 11

Results for Fc1cccc(-n2nc(C3CCOCC3)nc2CNC2CC2)c1 ?
IP6K1 inhibitor: 5; HEK293 viab: -19%; SNCA expr inhib: -2%; KDM5B inhibitor: inactive

What do the screens show for `COCCN[C@@H]1C[C@@H]2c3[nH]c4ccccc4c3C[C@@H](C(=O)OC)N2[C@H](c2ccc(F)c(F)c2)C1`?
IP6K1 inhibitor: -2; HEK293 viab: -8%; SNCA expr inhib: 3%; KDM5B inhibitor: 13µM*

Results for COc1ccccc1-c1ccc(C(=O)N2CCC(NC(=O)Cc3ccccn3)CC2)cc1 ?
IP6K1 inhibitor: 1; HEK293 viab: 1%[12.5 µM]; SNCA expr inhib: 16%

What do the screens show for `COc1ccc(CN2Cc3[nH]cnc3C[C@H]2C(=O)NCc2ccccc2)c2ccccc12`?
IP6K1 inhibitor: 7; HEK293 viab: inconclusive; SNCA expr inhib: -29%[87.6 µM]; KDM5B inhibitor: 40µM*

What do the screens show for `Cc1cc(C)n(C(C)CC(=O)Nc2ccc(C)c(F)c2)n1` (stereo not drawn)?
IP6K1 inhibitor: -6; HEK293 viab: 7%; SNCA expr inhib: 10%; KDM5B inhibitor: inactive

How did CC(C)c1noc(-c2cccn3c(CNC(=O)c4cc(F)ccc4F)nnc23)n1 do in these assays?
IP6K1 inhibitor: 12; HEK293 viab: 1%; SNCA expr inhib: -19%; KDM5B inhibitor: 25µM*

Results for Nc1ccc2nc(-c3ccc(O)cc3)sc2c1 ?
IP6K1 inhibitor: -17; HEK293 viab: -2%; SNCA expr inhib: 1.3µM*; KDM5B inhibitor: inactive

How did O=C(NCc1nnc2ccc(-c3ccccc3)nn12)c1ccncc1 do in these assays?
IP6K1 inhibitor: -5; HEK293 viab: 4%; SNCA expr inhib: inconclusive; KDM5B inhibitor: 28µM*

How did CNc1ncc(C(=O)N2CCCC3(CCC(=O)N(CCOC)C3)C2)cn1 (stereo not drawn) do in these assays?
IP6K1 inhibitor: -8; HEK293 viab: 8%; SNCA expr inhib: -13%; KDM5B inhibitor: 28µM*

What do the screens show for `Cc1ccc(C(=O)/C=C/c2cc(C)ccc2C)cc1`?
KDM5B inhibitor: inactive

What do the screens show for `CCOc1ccccc1Oc1c(C(F)(F)F)oc2cc(OC(=O)c3ccccc3F)ccc2c1=O`?
KDM5B inhibitor: inactive

How did CC(C)C[C@@H]1N[C@H](C(=O)O)Cc2cn(CC3CCC3)c3cccc1c23 do in these assays?
IP6K1 inhibitor: 2; HEK293 viab: -2%[87.6 µM]; SNCA expr inhib: -9%[87.6 µM]; KDM5B inhibitor: 32µM*

Results for O=C(Cn1ccn2nc(-c3ccccc3)c(CO)c2c1=O)NCc1ccc2c(c1)OCO2 ?
IP6K1 inhibitor: 7; HEK293 viab: 8%; SNCA expr inhib: -10%; KDM5B inhibitor: 32µM*

What do the screens show for `COc1ccccc1-c1cc(-c2ccccc2OC)c2onc(C)c2n1`?
IP6K1 inhibitor: -5; HEK293 viab: 1%[87.6 µM]; SNCA expr inhib: 11%[87.6 µM]; KDM5B inhibitor: inconclusive

What do the screens show for `COC[C@@H]1CN(c2ncccn2)C[C@H]1C(=O)NCc1ccccc1OC`?
IP6K1 inhibitor: 3; HEK293 viab: -2%; SNCA expr inhib: -14%; KDM5B inhibitor: 18µM*

How did O=C1CC2(CCN(c3cncc(C(=O)N4CCCCC4)n3)C2)C(=O)N1 (stereo not drawn) do in these assays?
IP6K1 inhibitor: 16; HEK293 viab: -9%; SNCA expr inhib: 0%; KDM5B inhibitor: 28µM*

What do the screens show for `O=C(COc1ccccc1)N1C[C@@H]2C[C@H](C1)c1ccc(-c3cccc(C(F)(F)F)c3)c(=O)n1C2`?
IP6K1 inhibitor: 3; HEK293 viab: -1%; SNCA expr inhib: 19%; KDM5B inhibitor: 22µM*

What do the screens show for `Cc1nn(-c2ccccc2[N+](=O)[O-])c(C)c1[C@@H]1C=C[C@@H](NCc2ccco2)C1`?
IP6K1 inhibitor: -7; HEK293 viab: inconclusive; SNCA expr inhib: -25%[87.6 µM]; KDM5B inhibitor: inconclusive
